# Experimental data: PubChem BioAssay
# The source made the active and inactive calls.
# What was measured:
# [1] = small molecules captured by biotinylated probe aFSTL3 – biochemical, small-molecule microarray, fluorescence 635/667, stem cell growth factor project, primary screen (AID 1064); settings: higher = more signal;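 also: measures binding of the biotinylated anti-FSTL3 antibody to printed compounds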
# [2] = binders from COS7 lysate, DM2A8 probe, primary screen, torsin A project, cell lysate, small-molecule microarray, fluorescence 635/667 (AID 1065); settings: higher = more signal, COS7 lysate expressing mutant human TOR1A
# [3] = small molecules captured by biotinylated probe aFGF2 – biochemical, small-molecule microarray, fluorescence 635/667, stem cell growth factor project, primary screen (AID 1067); settings: higher = more signal;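 also: measures binding of biotinylated aFGF2 protein to printed compounds on slides; z-score merges feature fluorescence and signal-to-noise across triplicate slides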
# [4] = small molecules captured by biotinylated probe aFGF10 – biochemical, small-molecule microarray, fluorescence 635/667, stem cell growth factor project, primary screen (AID 1071); settings: higher = more signal;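 also: score merges 667 nm spot intensity and signal to noise from triplicate slides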
# [5] = target: Neurogenic locus notch homolog protein 2 (Homo sapiens) (UniProt Q04721); experiment: small molecules binding Notch2 protein – biochemical, small-molecule microarray, 635 nm fluorescence, stem cell growth factors, primary screen (AID 1073); settings: higher = more signal
# [6] = target: Pro-neuregulin-1, membrane-bound isoform (Homo sapiens) (UniProt Q02297); experiment: small molecules binding neuregulin-1 protein – biochemical, small-molecule microarray, fluorescence 635/667, psychiatric disease protein project, primary screen (AID 1075); settings: NRG1 binding, 635 nm fluorescence, higher = more signal;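 also: score combines 667 nm spot fluorescence with signal to noise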
# [7] = tested on: Neuregulin-1 EGF-like domain; experiment: small molecules binding NRG1 EGF domain – biochemical, small-molecule microarray, 635 nm fluorescence, primary screen (AID 1081); settings: higher = more signal;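 also: binding of the protein to compounds printed on small-molecule microarray slides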
# [8] = FRG1 expression reporter modulators in myotubes – cell-based, C2C12 myotubes, firefly/Renilla luciferase, luminescence, FRG1 inhibition for FSHD, primary screen (AID 1084); settings: FRG1 promoter luciferase, higher = more signal, called active from +8 up or from −8 down
# [9] = small molecules captured by biotinylated probe aFST – biochemical, small-molecule microarray, fluorescence 635/667, stem cell growth factor project, primary screen (AID 1086); settings: higher = more signal;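 also: score merges 667 nm fluorescence with signal-to-noise of each printed compound spot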
# [10] = binders of probe aHhip on microarray, primary screen, stem cell growth factor project, biochemical, small-molecule microarray, fluorescence 635/667 (AID 1087); settings: higher = more signal;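 also: score merges spot fluorescence at 667nm with spot signal to noise ratio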
# Sequence of Neurogenic locus notch homolog protein 2 (Homo sapiens) (Q04721 whole entry, looked up, canonical isoform): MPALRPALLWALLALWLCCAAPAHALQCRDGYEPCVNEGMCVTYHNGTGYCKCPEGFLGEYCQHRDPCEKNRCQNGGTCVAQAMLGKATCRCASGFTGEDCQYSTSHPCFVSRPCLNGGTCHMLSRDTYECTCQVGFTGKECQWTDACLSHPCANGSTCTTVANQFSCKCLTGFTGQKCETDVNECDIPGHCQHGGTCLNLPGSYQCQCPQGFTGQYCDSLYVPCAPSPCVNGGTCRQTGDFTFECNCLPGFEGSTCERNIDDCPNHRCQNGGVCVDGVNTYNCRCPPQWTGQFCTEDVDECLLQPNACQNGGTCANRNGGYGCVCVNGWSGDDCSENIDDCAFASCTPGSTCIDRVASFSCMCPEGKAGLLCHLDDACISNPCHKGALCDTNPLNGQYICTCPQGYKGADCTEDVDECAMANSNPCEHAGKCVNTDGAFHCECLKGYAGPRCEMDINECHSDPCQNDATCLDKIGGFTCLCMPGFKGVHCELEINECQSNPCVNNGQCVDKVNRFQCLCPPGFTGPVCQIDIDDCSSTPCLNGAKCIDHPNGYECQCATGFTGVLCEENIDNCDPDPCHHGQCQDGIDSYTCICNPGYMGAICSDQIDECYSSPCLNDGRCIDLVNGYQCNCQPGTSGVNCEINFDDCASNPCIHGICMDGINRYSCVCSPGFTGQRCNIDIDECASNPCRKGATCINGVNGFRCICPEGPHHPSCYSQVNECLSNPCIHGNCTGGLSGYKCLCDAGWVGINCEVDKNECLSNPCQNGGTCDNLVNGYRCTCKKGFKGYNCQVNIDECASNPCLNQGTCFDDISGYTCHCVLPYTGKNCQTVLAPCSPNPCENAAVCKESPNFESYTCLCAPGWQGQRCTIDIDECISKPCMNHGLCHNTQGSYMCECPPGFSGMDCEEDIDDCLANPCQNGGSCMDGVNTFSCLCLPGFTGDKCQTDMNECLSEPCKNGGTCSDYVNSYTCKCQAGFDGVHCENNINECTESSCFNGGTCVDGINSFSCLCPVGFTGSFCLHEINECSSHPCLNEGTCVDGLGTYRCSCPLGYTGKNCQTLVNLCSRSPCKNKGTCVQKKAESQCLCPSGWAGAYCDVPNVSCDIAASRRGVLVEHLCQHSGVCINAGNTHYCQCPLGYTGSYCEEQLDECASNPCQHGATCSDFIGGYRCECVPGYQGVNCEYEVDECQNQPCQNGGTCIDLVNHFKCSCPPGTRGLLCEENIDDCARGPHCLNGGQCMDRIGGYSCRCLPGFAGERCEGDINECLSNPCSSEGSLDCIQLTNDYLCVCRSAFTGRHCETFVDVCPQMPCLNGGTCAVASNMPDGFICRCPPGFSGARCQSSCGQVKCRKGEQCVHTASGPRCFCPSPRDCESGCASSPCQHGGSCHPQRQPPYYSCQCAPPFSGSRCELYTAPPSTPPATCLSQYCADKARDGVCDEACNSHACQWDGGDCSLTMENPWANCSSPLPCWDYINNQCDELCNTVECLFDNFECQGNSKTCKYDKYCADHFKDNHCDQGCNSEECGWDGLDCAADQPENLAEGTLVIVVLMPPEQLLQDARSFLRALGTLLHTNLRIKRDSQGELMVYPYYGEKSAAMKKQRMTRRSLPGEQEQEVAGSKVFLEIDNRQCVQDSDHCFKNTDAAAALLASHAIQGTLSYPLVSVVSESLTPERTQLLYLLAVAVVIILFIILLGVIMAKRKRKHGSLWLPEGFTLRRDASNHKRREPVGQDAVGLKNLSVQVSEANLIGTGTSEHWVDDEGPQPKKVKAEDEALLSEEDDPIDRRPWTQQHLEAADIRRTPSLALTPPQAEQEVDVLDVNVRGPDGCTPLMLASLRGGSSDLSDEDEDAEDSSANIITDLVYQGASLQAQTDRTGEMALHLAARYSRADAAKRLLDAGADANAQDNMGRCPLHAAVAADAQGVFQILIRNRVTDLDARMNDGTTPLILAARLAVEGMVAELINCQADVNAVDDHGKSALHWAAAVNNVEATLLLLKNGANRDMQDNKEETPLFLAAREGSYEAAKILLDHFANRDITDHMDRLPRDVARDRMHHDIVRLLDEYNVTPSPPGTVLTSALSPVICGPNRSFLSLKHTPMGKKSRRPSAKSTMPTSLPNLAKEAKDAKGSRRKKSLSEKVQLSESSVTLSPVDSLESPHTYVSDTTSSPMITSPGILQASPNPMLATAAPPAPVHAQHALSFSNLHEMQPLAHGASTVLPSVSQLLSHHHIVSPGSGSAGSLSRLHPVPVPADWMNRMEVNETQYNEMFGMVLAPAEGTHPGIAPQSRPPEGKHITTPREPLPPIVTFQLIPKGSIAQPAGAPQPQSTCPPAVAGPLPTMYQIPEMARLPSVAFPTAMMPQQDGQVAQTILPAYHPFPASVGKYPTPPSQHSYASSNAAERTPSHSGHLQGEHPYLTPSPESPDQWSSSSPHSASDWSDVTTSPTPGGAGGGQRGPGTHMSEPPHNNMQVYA
# Sequence of Pro-neuregulin-1, membrane-bound isoform (Homo sapiens) (Q02297 whole entry, looked up, the tested form may be a part, canonical isoform): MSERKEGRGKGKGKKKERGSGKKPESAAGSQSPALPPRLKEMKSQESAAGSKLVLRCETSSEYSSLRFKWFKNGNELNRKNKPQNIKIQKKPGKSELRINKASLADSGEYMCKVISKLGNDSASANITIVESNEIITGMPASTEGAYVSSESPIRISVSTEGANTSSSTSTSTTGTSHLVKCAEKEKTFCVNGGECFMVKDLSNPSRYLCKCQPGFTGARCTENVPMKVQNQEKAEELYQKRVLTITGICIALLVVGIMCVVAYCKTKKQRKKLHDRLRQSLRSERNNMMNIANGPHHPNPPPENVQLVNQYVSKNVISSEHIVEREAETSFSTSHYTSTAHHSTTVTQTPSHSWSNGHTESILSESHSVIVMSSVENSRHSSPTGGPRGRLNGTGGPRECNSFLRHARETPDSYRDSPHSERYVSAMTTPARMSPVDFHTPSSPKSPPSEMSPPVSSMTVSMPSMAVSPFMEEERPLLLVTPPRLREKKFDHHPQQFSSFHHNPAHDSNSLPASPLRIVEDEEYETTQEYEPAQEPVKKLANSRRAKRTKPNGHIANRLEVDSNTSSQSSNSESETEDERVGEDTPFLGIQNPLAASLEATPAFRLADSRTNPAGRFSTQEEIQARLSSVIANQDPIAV
Structure (SMILES),composite z-score [1],composite z-score [2],composite z-score [3],composite z-score [4],composite z-score [5],composite z-score [6],composite z-score [7],z-score [8],composite z-score [9],composite z-score [10]
C#CCCCON=C1C[C@@H](O)[C@@H](O)[C@@H]2[C@@H]3C(=O)N(c4cccc(Oc5ccccc5)c4)C(=O)[C@@H]3CC[C@@H]12,-0.456,-0.666,-0.0296,0.967,0.88,1.44,0.598,0.407 (inactive),0.319,-0.334
COC(=O)C1(C)C=C2C(=C(c3ccccc3)C(=O)C2C)CN1 (stereo not given),0.84,0.0679,-0.0535,-0.18,-0.167,1.96,0.691,2.35 (inactive),0.313,0.23
COc1ccc(O[C@H]2C=C[C@@H](c3ccccc3)O[C@@H]2COC(=O)CCC(C)=NO[C@@H](C)c2cc(-c3c(C)cc(C)cc3C)no2)cc1,-0.0675,-0.499,-0.199,-0.522,-1.07,-0.524,-1.08,0.0014 (inactive),-0.666,-0.237
O=C1CCCC2OC12C(O)CCc1ccccc1 (stereo not given),-0.555,0.475,-0.166,0.411,0.455,-0.333,-0.251,0.42 (inactive),-0.0128,-0.226
COc1ccc(O[C@@H]2[C@H](O)CO[C@H]2C=CC#Cc2ccccc2)cc1,-0.389,0.511,-0.159,0.0175,-0.22,0.068,-0.203,-0.606 (inactive),-0.182,-0.0237
CC(C)CON=C1C[C@@H](O)[C@@H](O)[C@@H]2[C@@H]3C(=O)N(Cc4ccccc4)C(=O)[C@@H]3CC[C@@H]12,-0.404,0.129,-0.141,0.256,0.455,-0.344,0.211,0.166 (inactive),-0.313,-0.199
CCOC(=O)CCN1C(=O)[C@H]2[C@H]3[C@H](O)[C@H](O)CC(=NOC[C@@H](O)COCc4ccco4)[C@@H]3CC[C@H]2C1=O,0.545,0.457,0.0166,0.484,-0.328,-0.21,0.486,-0.124 (inactive),0.356,-0.134
C=CCOC(=O)[C@H]1[C@@H]2C(=O)O[C@@H](c3ccccc3)[C@@H](c3ccccc3)N2[C@@H](c2ccc(OCCOC(=O)[C@H]3C[C@H]4C(=O)N5CCC[C@H]5C(=O)N4[C@H]3c3cccc(OCCO)c3)cc2)[C@]12C(=O)Nc1ccc(I)cc12,1.82,1.9,0.522,0.92,1.47,2.91,1.47,1.07 (inactive),2.63,0.794
NC(=O)NCC#Cc1ccc2c(c1)[C@]1(C(=O)N2)[C@H](c2ccc(O)cc2)N2[C@H](c3ccccc3)[C@H](c3ccccc3)OC(=O)[C@H]2[C@@H]1C(=O)N1CCCCCCC1,2.38,-0.206,0.242,0.122,0.617,0.467,0.839,-1.21 (inactive),2.31,0.257
CC(CCN1CCCCc2nc(C)c(C)cc21)=NOC(C)CN1CCCCc2nc(C)c(C)cc21 (stereo not given),-0.275,1.93,-0.15,0.682,1.48,0.963,1.28,0.748 (inactive),0.907,0.0174
CCN1C(=O)[C@H]2[C@H]3[C@H](O)[C@H](O)CC(=NOC[C@@H](C)[C@H](OCc4ccccc4)C(C)C)[C@@H]3CC[C@H]2C1=O,-0.468,1.28,-0.128,0.523,0.399,1.24,0.221,0.199 (inactive),0.0662,-0.169
COC(=O)c1c(CC[C@@H](CO)NC(=O)N[C@H](Cc2ccccc2)Cn2cc(-c3ccccc3N)nn2)oc(C(C)=O)c1C(=O)OC,0.718,0.799,0.241,0.465,0.269,0.939,0.71,-0.52 (inactive),0.914,0.176
O=C1[C@H]2[C@H]3[C@H](O)[C@H](O)CC(=NOCc4ccccc4)[C@H]3CC[C@H]2C(=O)N1c1cccc(Oc2ccccc2)c1,-0.602,0.154,-0.052,0.919,0.554,0.391,1.16,0.335 (inactive),0.4,0.0053
CC(CCN1CCc2nc(-c3ccccc3)c(-c3ccccc3)cc2C1)=NO[C@@H](C)c1cn([C@H](CO)Cc2ccccc2)nn1,-0.261,0.608,-0.143,-0.0983,-0.674,0.424,0.124,-0.54 (inactive),0.0854,-0.189
C[C@H]1Cc2c(-c3ccccc3)nc3c(c2CO1)CN(CCOc1ccccc1)CC3,-0.635,0.568,-0.113,0.739,1.41,0.135,0.991,0.53 (inactive),0.307,-0.0708
Cc1ccc(S[C@]2(C(=O)NCC(F)(F)F)CC(=O)N(Cc3ccccc3Cl)[C@@H]2c2ccc(CO)cc2I)cc1,0.647,-0.193,-0.122,0.494,-1.23,2.01,1.21,-1.13 (inactive),-0.611,-0.284
CO[C@H]1COC(=O)[C@@H]2CCCN2C(=O)[C@@H](C)COC(=O)CC=C[C@@H]1C,-0.553,1.69,-0.118,0.624,0.0761,-0.446,0.997,0.36 (inactive),0.107,-0.249
COC(=O)CC=C[C@@H](C)[C@@H](C=NO[C@@H](C)c1cc(-c2c(C)cc(C)cc2C)no1)OC,1.46,-1.99,-0.159,-0.806,-1.69,-0.674,-0.714,0.8 (inactive),-0.358,-0.0672
CCOC(=O)NN=C1C[C@@H](O)[C@@H](O)[C@@H]2[C@@H]3C(=O)N(C4CCCCC4)C(=O)[C@@H]3CC[C@@H]12,-0.236,0.584,-0.194,0.469,0.489,-0.123,-0.424,-0.371 (inactive),0.554,-0.132
CCCCc1nc2c(c3c1C[C@H](C)OC3)CN(CCC(C)C)CC2,-0.578,0.252,-0.0687,0.509,1.16,0.788,1.17,0.607 (inactive),0.295,-0.199
C[C@@H](c1ccccc1)N1C(=O)[C@H]2[C@H]3[C@H](O)[C@H](O)CC(=NNC(=O)OCc4ccccc4)[C@H]3CC[C@H]2C1=O,0.512,0.16,-0.129,0.201,0.382,-0.207,-0.451,0.0168 (inactive),0.366,-0.236
CO[C@H]1COC(=O)CC=C[C@H](C)[C@@H](NS(=O)(=O)c2ccc(C)cc2)COC(=O)CC=C[C@@H]1C,-0.599,0.871,-0.134,0.339,0.381,-0.425,-0.377,-1.15 (inactive),-0.197,-0.0994
C[C@@H]1CC[C@H]2C(=O)O[C@H](COc3ccc(C(C)(C)C)cc3)CN2[C@H]1c1ccc(Br)cc1,-0.417,-0.16,-0.026,-0.0359,0.111,0.536,-0.414,0.414 (inactive),-0.0273,-0.0296
